# According to paper PMC12136788:
# Positions count from the first letter of the chain named. Over roughly 5,800 sequences, “enrichment r” has its median near 0.68; the highest 2% begin near 11. This excerpt belongs to a sample that is enriched for the highest values.
# T1: UNK ZnF1-6 (called full-length) (human, UniProt Q9C0B0 30-357)
# T1 sequence: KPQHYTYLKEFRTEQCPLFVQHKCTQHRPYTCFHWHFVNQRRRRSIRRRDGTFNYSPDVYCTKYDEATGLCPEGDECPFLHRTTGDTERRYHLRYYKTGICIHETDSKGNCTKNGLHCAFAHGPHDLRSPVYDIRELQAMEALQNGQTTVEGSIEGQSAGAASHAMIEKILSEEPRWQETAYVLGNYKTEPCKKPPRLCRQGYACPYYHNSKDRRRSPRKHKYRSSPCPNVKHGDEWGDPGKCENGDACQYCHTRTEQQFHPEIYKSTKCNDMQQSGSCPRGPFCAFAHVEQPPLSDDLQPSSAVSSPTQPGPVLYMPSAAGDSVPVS
# B1: chr2:1632960:1633155:-|3pUTR|ENSG00000130508|msi1|FALSE|unique (ssRNA)
# RNA: GGGAGUUCUACAGUCCGACGAUCGUCCAUUUUUUAGGUAUUAGAUAUGGCAGAAAAACCAUUUCCACUAUGCAAAGUUCUUUUAGACGUCAGUGAAAAUCAACUCUCAUACCUCAUGGUCUCUCUUUAAUUGACCAAAACCUUCAACAGAGGAUUGAGCAUCA
# B2: ENSG00000168936:stop:overlap|stop_codon|ENSG00000168936|stop_codon|NA|stop_codon (ssRNA)
# RNA: GGGAGUUCUACAGUCCGACGAUCGUGUGGCCAGCACCAACCCUGCUGUGCAGGCCUUUGACAUCUGGAGCUGGAGGCCUGCAUAGGCUGCAUGCAGACACGUGCCAGCGUGAAGCUGGUGAAGACCUGCCAGGAGGCAGCCACCAACAGAGGAUUGAGCAUCA
# B3: chr3:62294290:62294391:+|3pUTR|ENSG00000144724|msi1|total|mutant (ssRNA)
# RNA: GGGAGUUCUACAGUCCGACGAUCAACCCGUCCUCUAAAAAUUCCCUAUUACUCCUACCGCAAUCUAAUAAAAACUACCUACACCGUUACUGUUUUCUUUCCUUCUUUGCCAAAUGUUUUAUAAUAAAUCUCUUAAUUACAUACCAACAGAGGAUUGAGCAUCA
# B4: chr17:75827259:75827360:-|3pUTR|ENSG00000092929|unk|total|mutant (ssRNA)
# RNA: GGGAGUUCUACAGUCCGACGAUCGGACAGUUUGGCUGCUGUGUCUGCUGCGCACGCCCCCUCCCCGGACAGCACCUGCCACCCCGAAACUUUCUCCGCAAAAAAAUUAAUAAAAACAAAUCCAUUGUCCUCUUAAAAUAUGCCCAACAGAGGAUUGAGCAUCA
# B5: ENSG00000070961:be:win_4401|3pUTR|ENSG00000070961|bound_else_gene|NA|bound_elsewhere_windowed (ssRNA)
# RNA: GGGAGUUCUACAGUCCGACGAUCGUUAUGACAUCUGUCCUAAUUAGUUUCUUAAAUACAUUUACUACUUAAUGGUUUUGAAGCAACUGUUUAAUUUUUAAAAUUUUUGAAAACUUGCUAAUAACCUUUUGUUCAGAAUUUAGUCAACAGAGGAUUGAGCAUCA
# B6: chr12:64147824:64147925:+|3pUTR|ENSG00000196935|unk|total|mutant (ssRNA)
# RNA: GGGAGUUCUACAGUCCGACGAUCCAUCUCUGUGGUGUCUUUGUUCCUUUCCUUUCAUUCAUCACUACUUUCUCCUUGACAGCCCGCUUGCAUUAAAUAAUGUGAAACUUUUACCUUUAAAAUAUUUUUUUAUCUCACUUUCAUCAACAGAGGAUUGAGCAUCA
# B7: chr1:151249111:151249212:+|3pUTR|ENSG00000143398|unk|FALSE|unique (ssRNA)
# RNA: GGGAGUUCUACAGUCCGACGAUCGCAGAUUGUUGAAUUCCUGUUCUAUCCCUUCUCUAUCCCACCCUGCCUUGAUAAUAUGUUAGCCCAUACCCCAAAUAACUGUCUAUAUUAGACACCCCCAGCCAGUUUCUGGCUGCCUGUCAACAGAGGAUUGAGCAUCA
# B8: chr17:77216858:77216994:+|3pUTR|ENSG00000129657|unk|FALSE|bound_elsewhere (ssRNA)
# RNA: GGGAGUUCUACAGUCCGACGAUCUGUUUCUACCUUUAGUACCUUGCCACUCUUUUAAAACGCUGCUGUCAUUUCCCAUUUCUUAGUACUAAUGAUUCUUUGAUUCUCCCUCUAUUAUGUCUUAAUUCACUUUCCUUCCUAAAUCAACAGAGGAUUGAGCAUCA
# B9: chr17:75827259:75827360:-|3pUTR|ENSG00000092929|unk|FALSE|unique (ssRNA)
# RNA: B4 RNA with C83U, C84A, C95U, C96A
# B10: chr3:62294290:62294391:+|3pUTR|ENSG00000144724|msi1|FALSE|unique (ssRNA)
# RNA: B3 RNA with C27U, C28A, C57U, C58A, C83U, C84A
# B11: chr20:3963869:3963970:-|CDS|ENSG00000101236|unk|FALSE|bound_elsewhere (ssRNA)
# RNA: GGGAGUUCUACAGUCCGACGAUCAAUCUGCCUCUCAACAUAUAUAUUGUGGUUUUUGGUACUGCUAUAUUUGUCUUCAUCCUUAGUUUACUCUUCUGUUGCUACUUGAUUAGGUAACCAAUUUUCAUUCUAUGUUACUUCAAACAACAGAGGAUUGAGCAUCA
# B12: chr8:48920054:48920155:-|CDS|ENSG00000019549|unk|total|mutant (ssRNA)
# RNA: GGGAGUUCUACAGUCCGACGAUCACCUAUUCAACUUUUUCUGGGCUGGCCAAACAUAAGCAGCUGCACUGCGAUGCCCAGUCCCGAAAAUCUUUCAGCUGUAAAUACUGUGACAAGGAAUAUGUGAGCCUGGGCGCCCUGAAGCAACAGAGGAUUGAGCAUCA
# B13: ENSG00000113300:stop:overlap|stop_codon|ENSG00000113300|stop_codon|NA|stop_codon (ssRNA)
# RNA: GGGAGUUCUACAGUCCGACGAUCUGGAGCUCUUACUGCCUUUCCUGCCCCAAGUCAACGGCAUCCACCUUCCUGGCAGGAGGUAGUCAAGCACCUUCAGAGGACAGCCUUGAUUCACUUGUAAACUUGUGAAAAUCUGAACAUCAACAGAGGAUUGAGCAUCA
# B14: ENSG00000107863:be:win_5701|CDS|ENSG00000107863|bound_else_gene|NA|bound_elsewhere_windowed (ssRNA)
# RNA: GGGAGUUCUACAGUCCGACGAUCAGCACCUUGGCUUCAACAAACAGGCCCCUUCUUUCCAUACCACCACAGUCACCUGACCAAAUAAACGGAGAAAGCUUCCAGAACGUGAGCAAAAAUGCUAGUUCUGCAGCGAAUGCCCAACAACAGAGGAUUGAGCAUCA
# B15: chr2:1632960:1633155:-|3pUTR|ENSG00000130508|msi1|total|mutant (ssRNA)
# RNA: B1 RNA with U34C, A35C, U41C, A42C, U83C, A84C
# B16: chr11:119024350:119024909:-|three_prime_utr|ENSG00000137700|control|control|control (ssRNA)
# RNA: GGGAGUUCUACAGUCCGACGAUCUCCCACGGUGGCCUUCCCCCUGCACGCUCUGCGGGGAGAAAAGGAGGGGCCUGCCUGGCUAGCCCUGAACCUUUCACUUUCCAUUUCUGCGCCUUUUCUGUCACCCGGGUGGCGCUGGAACAACAGAGGAUUGAGCAUCA
# Target: T1, UNK ZnF1-6 (called full-length)
# Assay: nsRBNS (natural sequence RNA bind-n-seq); RBNS binding buffer (assumed for nsRBNS): 25 mM Tris pH 7.5, 150 mM KCl, 3 mM MgCl2, 0.01% Triton X-100, 500 ug/ml BSA, 20 U/ml SUPERase-In, 4 C; UNK is unkempt and MSI1 is Musashi-1; names of the RNAs are library labels; protein concentration not given here; high values mean tight binding
row,Binder,binding signal
1,B1,0.915 enrichment R
2,B2,1.06 enrichment R
3,B3,3.11 enrichment R
4,B4,0.989 enrichment R
5,B5,5.85 enrichment R
6,B6,2.22 enrichment R
7,B7,2.26 enrichment R
8,B8,14 enrichment R
9,B9,25.7 enrichment R
10,B10,68.7 enrichment R
11,B11,2.08 enrichment R
12,B12,0.712 enrichment R
13,B13,21.5 enrichment R
14,B14,0.589 enrichment R
15,B15,0.41 enrichment R
16,B16,0.719 enrichment R
